MITF TRPM1 inh: inhibitors of MITF-driven TRPM1 promoter in melanoma cells; SK-MEL-5 TRPM1 promoter luciferase, 24 h; inhibition, % at 12.5 µM; 330,000 tested, 0.83% active; AID 488899;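 active = mean inhibition across replicates of 60% or more, whatever share of single replicates reaches that level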
Shn3 inh set2: inhibitors of Schnurri-3 3'UTR reporter in osteoblasts; AID 588674; Clone20 osteoblast Shn3 3'UTR firefly luciferase, 24 h; 360,000 tested, 0.52% active; inhibition, % at 12.5 µM;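 active = mean inhibition of at least 75% with every replicate also reaching 75%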;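 note: 0% = median of neutral control wells and 100% = pilot-screen positive control compound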
HIF-2a inh: inhibitors of HIF-2a; 786-0 RCC cells HIF-2a reporter, luciferase luminescence, overnight; AID 624352; 360,000 tested, 0.72% active; inhibition, % at 18.8 µM;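 active = inhibition of the luminescence signal of 40% or more relative to plate controls, in a single-dose primary screen at 18.75 µM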
KKLEB cytotox: counter-screen for CF NF-kB inhibitors: cytotoxicity; KKLEB CF airway cells viability, ATPlite luminescence, overnight; hits give low values; cells stimulated with P. aeruginosa culture filtrate; 360,000 tested, 0.36% active; activity change (cytotoxicity), % at 5 µM;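 active = corrected activity change at or below -50% at 5 µM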
Peg3 prom inh: reduces Peg3 promoter-driven luciferase expression in HeLa. HeLa PEG-Prom luciferase reporter, luminescence, overnight. inhibition, % at 20 µM. 360,000 tested, 1.7% active;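 active = inhibition of at least 50% at 20 µM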
CF NFkB inh: inhibitors of cystic fibrosis induced NF-kB | KKLEB NF-kB-GFP reporter, PAF-induced, GFP fluorescence overnight | inhibition, % at 5 µM | 360,000 tested, 0.86% active | AID 588850;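 active = at least 50% inhibition at 5 µM, scaled per plate between neutral and stimulator controls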;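 note: PAF is a Pseudomonas aeruginosa culture filtrate used as stimulus; plate controls were PAF-stimulated DMSO wells for no effect and unstimulated DMSO wells for full effect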
* = called active by the depositor; · = no result given. This is a sample that favours compounds with a hit; in the whole collection about 2.7% have one here.

SMILES	MITF TRPM1 inh	Shn3 inh set2	HIF-2a inh	KKLEB cytotox	Peg3 prom inh	CF NFkB inh
COc1ccc(NC(=O)c2c(N)cnn2C)cc1	-2	4	-55	-6	-25	-7
CCOc1cccc(C2/C(=C(/O)c3ccc4c(c3)CC(C)O4)C(=O)C(=O)N2Cc2ccncc2)c1 (configuration not stated)	-4	2	5	-23	7	-2
CCCCCN(C(=O)CCC(=O)OCc1ccc(C(C)(C)C)cc1)c1c(N)n(CCCC)c(=O)[nH]c1=O	18	53	19	-7	19	37
CC(C)(C)N1C(=O)c2ccc(C(=O)Nc3ccc(C(=O)O)cc3)cc2C1=O	-5	4	12	-7	11	10
COc1ccc(NC(=O)Nc2nnc(CC(=O)NCc3ccccc3)s2)cc1	-16	-1	-9	1	-13	-22
Cc1ccc(C)c(C(=O)NCCN(C)C)c1	6	-8	26	0	7	-13
CC(=O)/C=C/c1ccc2ccccc2n1	18	-39	34	-10	103*	33
O=C(Nc1ccc(S(=O)(=O)N2CCOCC2)cc1)c1ccc([N+](=O)[O-])s1	84*	15	1	3	41	42
COc1ccc(COc2ccsc2C(=O)Nc2ccc(Cl)c(Cl)c2)cc1	-3	3	-47	-66*	32	44
O=C(Nc1nc(-c2cccs2)cs1)c1ccco1	-67	-21	-261	1	-352	-17
COc1ccccc1CNC(=O)Nc1nc(C(N)Cc2ccc(Cl)cc2)cs1 (configuration not stated)	·	-2	1	-17	94*	22
Cc1ccc(NC(=O)CCC(=O)c2cccs2)nc1	-17	-16	-98	14	-110	-17
N#C/C(=C\c1ccc2c(c1)OCCO2)C(=O)Nc1nccs1	-21	-24	-131	-2	-56	-4
COc1cc(/C=C(\C#N)c2nc3ccccc3[nH]2)cc(Br)c1OCc1ccccc1	12	13	-6	-7	53*	-2
COc1ccccc1-c1nnc(SC(C(=O)c2c[nH]c3ccccc23)c2ccccc2)n1C (configuration not stated)	15	25	35	-8	54*	19
COc1ccc(-c2cc(=O)oc3cc(OCC(C)=O)ccc23)cc1	-7	-19	-15	-6	12	23
COc1ccc(NC(=O)Cn2nc(C(=O)O)c3ccccc3c2=O)cc1OC	0	-7	14	7	-7	4
CCc1ccc(-c2nc(CN3CCC(C(=O)N4CCN(c5ccccc5)CC4)CC3)c(C)o2)cc1	17	53	-9	-21	88*	18
NC(=O)c1sc2nc3c(c(-c4ccco4)c2c1N)CCC3	7	-2	4	-1	29	76*
O=c1c(Cl)c2oc3ccccc3nc-2c2ccccc12	63*	8	-20	8	-15	-57
COc1cc(C)nc(NC(=O)NC(=O)c2ccc(C(F)(F)F)cc2)n1	-13	-11	4	-1	-8	2
CCOC(=O)C1CCCN(C(=O)/C(=C/c2ccco2)NC(=O)c2ccccc2)C1 (configuration not stated)	8	-9	14	7	3	-12
O=[N+]([O-])c1cccc2nc3ccccc3c(NCCCn3ccnc3[N+](=O)[O-])c12	82*	-4	-9	-13	99*	-139
COc1ccc(C(=O)Nc2ccccc2C(=O)N/N=C/c2ccncc2)cc1OC	-40	-41	-179	-60*	-132	12
COc1ccc(/C=C/C(=O)OCC(=O)NC2CCCC2)cc1OC	-4	-12	9	12	3	-9
SMILES	MITF TRPM1 inh	Shn3 inh set2	HIF-2a inh	KKLEB cytotox	Peg3 prom inh	CF NFkB inh
CC1(C)CC(=O)C2=C(C1)NC1=C(C(=O)c3ccccc31)C2c1cc([N+](=O)[O-])ccc1O (configuration not stated)	4	14	25	1	17	0
O=C(O)c1ccc(N=Nc2c(O)ccc3ncccc23)cc1	29	28	-89	-8	-9	-28
COc1cccc(N2CCN(C(=O)CCNS(=O)(=O)c3ccc(F)c(F)c3)CC2)c1	7	-4	8	4	6	6
CC/C(=C/c1ccccc1)c1cccc2[nH]c3c(OC)cccc3c12	9	86*	-12	-11	-10	14
O=c1cc(-c2ccc(O)c(O)c2)oc2ccc3ccccc3c12	88*	78	6	-32	20	-92
OC1CC2CCC(C1)N2CCCN1c2ccccc2Sc2ccc(Cl)cc21 (configuration not stated)	91*	64	-17	-5	105*	38
Cn1c(=O)c([N+](=O)[O-])c(-n2ccnc2)c2ccccc21	89*	-18	6	1	55*	-7
CC(=O)OCC(=O)[C@@]1(O)CC[C@H]2[C@@H]3CCC4=CC(=O)CC[C@]4(C)[C@H]3C(=O)C[C@@]21C	-3	88*	1	26	-6	-9
COc1ccc2cc(Br)ccc2c1CC(=O)NCCCN1CCOCC1	-1	-45	15	6	14	-1
CC(C)N(C(=O)[C@H]1C[C@H](CC(=O)NCCCN(C)C)C(=O)N2CCc3c([nH]c4cc(-c5ccco5)ccc34)[C@]12C)C(C)C	73*	-26	-30	-15	91*	40
CCN(CC)CCCNC(=S)N1CCC(c2nc3ccccc3[nH]2)CC1	-22	-9	8	-8	1	-1
Cc1nn(Cc2ccc(Cl)cc2Cl)c(C)c1NC(=O)c1nn(C)cc1Cl	7	26	10	3	17	-16
Cc1nc(N2CCCCC2)c2c(C)c(C(=O)Nc3ccc4c(c3)OCCO4)sc2n1	-1	16	-19	13	19	12
O=[N+]([O-])c1cc(S(=O)(=O)N2CCCC2)ccc1OCc1ccccc1	-1	12	-5	-2	1	7
O=C1/C(=C/c2ccc([N+](=O)[O-])cc2)C=C(c2ccccc2)N1c1ccc(O)cc1	68*	20	-21	-20	15	28
Cc1ccc(-n2ncc3c2CCCC3NC(=O)CCCN2CCCCC2=O)cc1C (configuration not stated)	-1	3	-26	4	-18	0
CC#CCN(Cc1ccco1)C(=O)C1CCC(=O)N(CCc2cccc(F)c2)C1 (configuration not stated)	·	14	17	2	12	-1
COc1cc(OC)c2c(-c3ccccc3)cc(=O)oc2c1C(CCN1CCCC1)c1ccc2c(c1)OCO2 (configuration not stated)	35	-15	2	2	91*	11
On1ccccc1=S	75*	83	11	1	100*	-9
CC1(C)CC(=O)C(C=Nc2ccc(C(=O)c3ccccc3)cc2N=CC2=C(O)CC(C)(C)CC2=O)=C(O)C1	7	0	-6	-59*	-14	52*
CCOc1ccc(C(CN2CCOCC2)C(C)=O)cc1OC (configuration not stated)	·	60	-10	1	58*	17
